Experimental findings from PubChem BioAssay (Tox21) are described below.

Molecules are shown by their SMILES. Where “and” joins values, the source holds several entries; their conditions need not be identical. Identical values can stand only once. Unmarked numbers belong to inactive results. Results filed as inconclusive are left out. Calls of active or inactive are those of the source. Calls follow the shape of the dose curve; as a rule, active = well fitted curve in the direction sought with a large enough effect in the repeat runs; inconclusive = weak or mixed curves; inactive = no such curve, though single readings can be large; an effect the other way counts as inactive or inconclusive.

Test [1] can be described thus: qHTS RealTime-Glo MT Cell Viability Assay in HEK293 cells - 16 hour (AID 1224872). Also: nearly all actives have a fitted effect of over 50% in size. Also: potency is read from the fitted curve at half-maximal effect. As to activity change, negative = cytotoxicity: top concentration of the series differs between compounds. The essentials:
(§1)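 HEK293 cells were seeded at 600 cells/well together with NanoLuc luciferase and cell-permeant prosubstrate, preincubated 5 h at 37 C/5% CO2, then given compound in DMSO by pintool. Luminescence from viable-cell prosubstrate reduction was read repeatedly over 40 h.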

A short description of test [2]: qHTS RealTime-Glo MT Cell Viability Assay in HEK293 cells - 40 hour (AID 1224874). Also: nearly all actives have a fitted effect of over 50% in size. Also: potency is read from the fitted curve at half-maximal effect. To be noted: RealTime-Glo luminescence; max response: active compounds read low. The method in brief: (§2)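 600 HEK293 cells per well, dispensed already mixed with RealTime-Glo MT reagents. Compound dosing came 5 h later. The same wells were read for luminescence at 0, 8, 16, 24, 32 and 40 h of exposure at 37 C.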
On the technique in general: In qHTS, concentration-response curves come from the screen itself.

Test [3] in a line: A CellTox Green Cytotoxicity Assay to monitor cytotoxicity in HepG2 cells - 16 hour (AID 1224876). Also: nearly all actives have a fitted effect of over 45% in size. Also: potency is read from the fitted curve at half-maximal effect. The essentials:
(§3)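 First, HepG2 cells (600/well) mixed with reagent were plated; second, after 5 h at 37 C they received compounds via pintool; third, fluorescence was measured at 0 h through 40 h at 8 h intervals.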

Test [4] can be described thus: qHTS RealTime-Glo MT Cell Viability Assay in HepG2 cells - 32 hour (AID 1224877). Also: nearly all actives have a fitted effect of over 55% in size. Also: potency is read from the fitted curve at half-maximal effect. The method in brief:
(§4)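 HepG2 cells were seeded at 600 cells/well together with NanoLuc luciferase and a cell-permeant prosubstrate, preincubated 5 h at 37 C/5% CO2, then pin-dosed with compounds in DMSO. Nonlytic luminescence from viable cells was read at each time point.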

Test [5] is described as follows: A CellTox Green Cytotoxicity Assay to monitor cytotoxicity in HepG2 cells - 24 hour (AID 1224878). Also: nearly all actives have a fitted effect of over 45% in size. Also: potency is read from the fitted curve at half-maximal effect. The essentials:
as §3

A short description of test [6]: A CellTox Green Cytotoxicity Assay to monitor cytotoxicity in HepG2 cells - 40 hour (AID 1224879). Also: nearly all actives have a fitted effect of over 40% in size. Also: potency is read from the fitted curve at half-maximal effect. The method in brief:
as §3

Test [7] in a line: qHTS RealTime-Glo MT Cell Viability Assay in HEK293 cells - 0 hour (AID 1224880). Also: top concentration of the series differs between compounds; nearly all actives have a fitted effect of over 45% in size. The essentials: as §2
Test [8] in a line: A CellTox Green Cytotoxicity Assay to monitor cytotoxicity in HEK293 cells - 32 hour (AID 1224881). Also: nearly all actives have a fitted effect of over 40% in size. Also: potency is read from the fitted curve at half-maximal effect. The essentials:
(§5)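 Dead-cell fluorescence measured kinetically: asymmetric cyanine dye, HEK293, 600 cells/well, 5 h settle, 23 nL cpd/DMSO, 37 C, reads 0–40 h every 8 h.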

Test [9] can be described thus: A CellTox Green Cytotoxicity Assay to monitor cytotoxicity in HepG2 cells - 0 hour (AID 1224882). Also: nearly all actives have a fitted effect of over 35% in size. The essentials:
as §3

The nature of test [10]: A CellTox Green Cytotoxicity Assay to monitor cytotoxicity in HepG2 cells - 32 hour (AID 1224883). Also: nearly all actives have a fitted effect of over 50% in size. Also: potency is read from the fitted curve at half-maximal effect. The method in brief: as §3
The nature of test [11]: A CellTox Green Cytotoxicity Assay to monitor cytotoxicity in HEK293 cells - 8 hour (AID 1224884). Also: nearly all actives have a fitted effect of over 35% in size. The method in brief: as §5
Test [12] can be described thus: qHTS RealTime-Glo MT Cell Viability Assay in HepG2 cells - 16 hour (AID 1224885). Also: nearly all actives have a fitted effect of over 50% in size. Also: potency is read from the fitted curve at half-maximal effect. The essentials: as §4
A short description of test [13]: qHTS RealTime-Glo MT Cell Viability Assay in HEK293 cells - 24 hour (AID 1224886). Also: nearly all actives have a fitted effect of over 50% in size. Also: potency is read from the fitted curve at half-maximal effect. As to activity change, negative = cytotoxicity: top concentration of the series differs between compounds. The method in brief:
as §1

Test [14] is described as follows: A CellTox Green Cytotoxicity Assay to monitor cytotoxicity in HEK293 cells - 16 hour (AID 1224888). Also: nearly all actives have a fitted effect of over 35% in size. Also: potency is read from the fitted curve at half-maximal effect. The essentials: as §5
The nature of test [15]: qHTS RealTime-Glo MT Cell Viability Assay in HepG2 cells - 0 hour (AID 1224889). Also: nearly all actives have a fitted effect of over 50% in size. The essentials: as §4
Test [16] can be described thus: A CellTox Green Cytotoxicity Assay to monitor cytotoxicity in HepG2 cells - 8 hour (AID 1224890). Also: nearly all actives have a fitted effect of over 45% in size. Also: potency is read from the fitted curve at half-maximal effect. The essentials:
as §3

Test [17] in a line: qHTS assay to identify small molecule antagonists of the estrogen receptor alpha (ER-alpha) signaling pathway using the BG1 cell line in the presence of 0.1 nM 17-beta-estradiol - cell viability counter screen (AID 1259241). Also: nearly all actives have a fitted effect of over 40% in size. Also: potency is read from the fitted curve at half-maximal effect. The method in brief: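 CellTiter-Fluor read (30 min, 37C) on ER-alpha/ERE-luc VM7Luc4E2 cells; 22 hr compound treatment; agonist 0.1 nM E2 final; same-well multiplex.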

Test [18] is described as follows: A CellTox Green Cytotoxicity Assay to monitor cytotoxicity in HEK293 cells - 24 hour (AID 1224875). Also: nearly all actives have a fitted effect of over 45% in size. Also: potency is read from the fitted curve at half-maximal effect. As to activity change: series mostly up to about 77 µM. The method in brief: as §5
Test [19] can be described thus: qHTS RealTime-Glo MT Cell Viability Assay in HEK293 cells - 8 hour (AID 1224887). Also: nearly all actives have a fitted effect of over 50% in size. Also: potency is read from the fitted curve at half-maximal effect. As to activity change, negative = cytotoxicity: top concentration of the series differs between compounds. The method in brief: as §2
Test [20] is described as follows: qHTS RealTime-Glo MT Cell Viability Assay in HepG2 cells - 8 hour (AID 1224873). Also: nearly all actives have a fitted effect of over 55% in size. The method in brief:
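HepG2 cells mixed with RealTime-Glo MT reagents (NanoLuc plus cell-permeant prosubstrate) were seeded at 600 cells/well, incubated 5 h at 37 C/5% CO2, then pinned with compounds in DMSO; nonlytic luminescence tracked viability during 40 h treatment.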
% is scaled to controls: 0 for no effect and ±100 for the full control effect.

With `CC(C)c1ccc(O)c(C(C)C)c1`, the Potency entry in [1], in [4], in test [7], in test [9], in test [11] and in test [12] was “inactive” each time. The Potency entry in test [13], in test [15] and in [17] was “inactive” in each case. Besides, the max response in [2] is -12.3%. Moreover, the Potency in test [3] was 43.6 µM (active); in [5] it was 27.5 µM (active); in test [6], 27.5 µM (active); in test [8], 21.9 µM (active); in [10], 27.5 µM (active); in test [14], 19.5 µM (active). The Potency in test [16] is 43.6 µM (active).
`C=CC(=O)OCCOCC(CC)(COCCOC(=O)C=C)COCCOC(=O)C=C`: the Potency in test [1] is 18.1 µM (active); in test [2] it was 14.4 µM (active); in test [4], 28.7 µM (active); in [6], 25.6 µM (active); in test [10], 25.6 µM (active); in test [13], 16.1 µM (active). Further, in [17], the Potency was 14.3 µM (active). Also, the Potency entry in test [3], in test [7], in [9], in test [11], in [14] and in test [15] was “inactive” throughout. Moreover, the Potency result in [16] was “inactive”.
On to `CCCCCCCCCCOCC(O)CN` (configuration not stated), for which the Potency in test [1] was 23.9 µM (active); in test [2] it was 23.9 µM (active); in test [18] it was 23.9 µM (active); in [3], 19 µM (active); in test [4] it was 15.1 µM (active); in test [5] it was 15.1 µM (active). Also, the Potency in test [6] is 15.1 µM (active); in [10], 13.4 µM (active); in [12] it was 16.9 µM (active); in test [13], 23.9 µM (active); in test [19] it was 23.9 µM (active); in test [14] it was 26.8 µM (active). Moreover, the Potency in test [16] is 26.8 µM (active). In addition, the Potency result in [17] was “inactive”.
As to `S=C(SSSSSSC(=S)N1CCCCC1)N1CCCCC1`, the Potency in [1] was 13.6 µM (active); in test [2], 0.192 µM (active). Also, the results for the cytotoxicity increase in test [3], in test [10] and in test [11] were -6.85% [at 15.8 µM], 16.8% [at 15.8 µM] and -0.556% [at 15.8 µM], respectively. Moreover, the activity change, negative = cytotoxic in test [4] is -24.5% [at 15.8 µM]. Besides, the results for the cytotoxicity in [5] and in test [9] were -0.0697% [at 15.8 µM] and -6.55% [at 15.8 µM], respectively. In addition, the results for the activity change, negative = cytotoxicity in test [7] and in test [15] were -11.8% [at 15.8 µM] and -21.4% [at 15.8 µM], respectively. Also, the activity change in [14] was 19.1% [at 15.8 µM, active compounds read high].
For `Cn1cnc2ncnc(N)c21`, the Potency result in test [20], in test [18], in [3], in test [4], in [5] and in [6] was “inactive” in each case. Also, the Potency entry in test [7], in test [8], in test [9], in [10], in test [11] and in test [12] was “inactive” in each case. Further, the Potency entry in [13], in test [19], in test [15] and in test [16] was “inactive” each time. Also, the max response in test [2] was 11.2%.
In the case of `CC(C)CCOCCC(C)C`, the Potency entry in test [20], in test [18], in [3], in test [4], in test [5] and in test [6] was “inactive” in each case. In addition, the Potency entry in [7], in test [8], in test [9], in [10], in test [11] and in test [12] was “inactive” throughout. For the same molecule, the Potency result in test [13], in test [19], in test [15], in test [16] and in [17] was “inactive” in each case. The max response in [2] was 7.57%.
`C[C@H]1O[C@@H](O[C@H]2[C@@H](O)C[C@H](O[C@H]3[C@@H](O)C[C@H](O[C@H]4CC[C@@]5(C)[C@H](CC[C@@H]6[C@@H]5C[C@@H](O)[C@]5(C)[C@@H](C7=CC(=O)OC7)CC[C@]65O)C4)O[C@@H]3C)O[C@@H]2C)C[C@H](O)[C@@H]1O`: the Potency result in [20], in test [18], in [3], in [4], in test [5] and in test [6] was “inactive” throughout. Besides, the Potency entry in test [7], in [8], in test [9], in [10], in test [11] and in [12] was “inactive” throughout. Also, the Potency result in [19], in test [14], in test [15] and in [16] was “inactive” in each case. Further, the Potency in test [2] is 61.7 nM (active) and 54.3 nM (active); in test [13] it was 69.2 nM (active) and 61 nM (active).
As to `COc1ccccc1OCCNCC(O)COc1cccc2[nH]c3ccccc3c12` (configuration not stated), the Potency is 16.9 µM (active) in [1]; 10.7 µM (active) in test [2]; 23.9 µM (active) in [3]; 23.9 µM (active) in [4]; 26.8 µM (active) in [5]; 23.9 µM (active) in test [6]. The Potency in test [10] was 23.9 µM (active); in [12], 23.9 µM (active); in test [19], 16.9 µM (active). Also, the Potency entry in test [7], in test [9], in [11], in test [15] and in test [16] was “inactive” throughout.
As to `CC(=O)OC(OC(C)=O)c1ccc([N+](=O)[O-])o1`, the Potency in test [1] was 44.4 µM (active); in test [2], 44.4 µM (active); in test [6], 49.8 µM (active); in test [10], 55.9 µM (active); in test [13], 44.4 µM (active); in test [19], 39.6 µM (active). The Potency in test [17] is 55.4 µM (active). In addition, the Potency result in [7], in test [9], in test [11], in [15] and in test [16] was “inactive” each time.
For `CCc1cccc(C)c1`, the Potency result in test [20], in test [18], in test [3], in test [4], in test [5] and in test [6] was “inactive” in each case. Also, the Potency result in test [7], in [8], in test [9], in test [10], in test [11] and in [12] was “inactive” throughout. Besides, the Potency result in test [13], in test [19], in test [15] and in test [17] was “inactive” each time. Besides, in [2], the max response is -0.877%.
